Giardia killer = Giardia lamblia killing. activity change, % at 7.66 µM, hits read low. 340,000 compounds, 0.15% hits. AID 540267. Giardia lamblia trophozoite viability; in the data active = activity change below about -80%; inconclusive = between about -30% and that limit;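 note: parasites exposed to compound for two days anaerobically before the ATP read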
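Each well holds 100 Giardia trophozoites and compound. After two days (48 hrs) at 37 deg C in anaerobic conditions, ATP is quantified by luminescence.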
rTrxR1 inhibitor = inhibitors of rat thioredoxin reductase 1; Potency, µM (titrated, usually from 114 µM), most hits filed as inhibitors; 390,000 compounds, 1% hits; recombinant rTrxR1, NADPH fluorescence consumption, selenite substrate; O89049; note: nearly all actives have a fitted effect of over 65% in size
Target sequence (O89049 whole entry, looked up): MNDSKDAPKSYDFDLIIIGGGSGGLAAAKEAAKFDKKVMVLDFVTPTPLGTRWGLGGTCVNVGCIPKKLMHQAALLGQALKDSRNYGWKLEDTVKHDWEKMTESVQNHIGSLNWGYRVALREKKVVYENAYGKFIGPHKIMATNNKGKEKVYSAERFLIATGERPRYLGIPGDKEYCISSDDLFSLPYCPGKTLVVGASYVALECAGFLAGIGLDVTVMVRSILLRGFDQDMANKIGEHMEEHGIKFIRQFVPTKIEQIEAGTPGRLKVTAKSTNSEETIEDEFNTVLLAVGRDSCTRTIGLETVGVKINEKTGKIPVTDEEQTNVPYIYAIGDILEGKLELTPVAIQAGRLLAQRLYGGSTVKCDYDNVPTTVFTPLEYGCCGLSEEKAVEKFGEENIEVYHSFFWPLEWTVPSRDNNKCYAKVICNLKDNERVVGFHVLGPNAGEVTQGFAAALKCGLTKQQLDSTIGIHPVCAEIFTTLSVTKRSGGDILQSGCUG
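Rat TrxR1 (90 nM in the dispensed reagent) was pre-reduced with 400 uM NADPH for 5 min at room temperature, then incubated with compound for 15 min. After 400 uM selenite was added, NADPH fluorescence (Ex 340/Em 450 nm) was followed for 8 min.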
BRCA1 expr act = BRCA1 expression activation; Potency, µM (highest dose often 46.1 µM), most hits filed as activators; 380,000 compounds, 1.1% hits; AID 624202; MCF7-BRCA1-FFLuc reporter, luminescence, 48 h; response scale: scaled: vehicle 0%, 10 µM genistein 100%; note: nearly all actives have a fitted effect of over 80% in size
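Using MCF7 cells harboring a BRCA1 firefly luciferase reporter, plated 2 h before compound pinning, the screen measured luminescence after 48 h incubation. Responses were normalized to DMSO and 10 microM genistein, then fitted for concentration-effect.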
IDH1 R132H inh = human IDH1 R132H inhibition; O75874; IDH1-R132H enzyme, NADPH consumption, diaphorase/resazurin fluorescence; Potency, µM (highest dose often 76.6 µM), usual class: inhibitors; 390,000 compounds, 0.093% hits; AID 602179; note: nearly all actives have a fitted effect of over 65% in size
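IDH1-R132H (0.5 ug/mL dispensed) in pH 7.5 Tris buffer was preincubated 30 min with compound, then given a substrate mix of 0.016 mM NADPH and 2 mM alpha-KG for 80 min at room temperature; remaining NADPH was read by diaphorase/resazurin fluorescence.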
TrxR1 substrate = rat thioredoxin reductase 1 substrate activity | 390,000 compounds, 0.01% hits | Potency, µM (titrated, usually from 114 µM) | purified TrxR1 substrate turnover, NADPH consumption readout | AID 588456; note: nearly all actives have a fitted effect of over 50% in size
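Rat TrxR1, dispensed at 90 nM, was prereduced with 400 uM NADPH (final) for 5 min at ~22 deg C, then incubated with compound 15 min before 400 uM selenite. A first-read NADPH fluorescence drop versus no-compound background flagged substrates.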
IL2 activator = activators of IL-2; IL-2 activation reporter assay, cell-based qHTS; stimulated with anti-CD3/CD4/CD28 beads; in transgenic mouse T cells; activation, % (series mostly up to about 46 µM); 360,000 compounds, 0.065% hits; in the data active = activation above about 50%; inconclusive = mostly about 30% to 49%
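First, unstimulated transgenic mouse T cells were exposed to compound for 60 min. Next, anti-CD3/anti-CD4-coated beads with anti-CD28 were added. Finally, after 18 h at 37 degrees C, EGFP and DsRed were imaged.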
A number is an active result; – = inactive; ? = inconclusive; · = not tested or not shown; [ ] = dose if it differs, or a comment. Sampled rows, rich in hits. Any-hit rate of the full collection: about 2.2%. Unless noted, calls come from the whole dose curve; as a rule, active = well fitted curve in the direction sought with a large enough effect; inconclusive = small, poorly fitted or top-dose-only effect, or another doubt; inactive = no such curve, though single readings can be large; an effect the other way counts as inactive or inconclusive.

SMILES | Giardia killer | rTrxR1 inhibitor | BRCA1 expr act | IDH1 R132H inh | TrxR1 substrate | IL2 activator
Cc1nn2c(-c3ccco3)nnc2c2ccccc12 | – | 79.4µM | –[1.84 µM] | – | – | –
CCN(Cc1ccccc1)c1ccc(/C=N/N2CCOCC2)cc1 | – | – | – | – | – | –
CCN(C(=O)COC(=O)/C=C/c1ccc(C)o1)c1c(N)n(Cc2ccccc2)c(=O)[nH]c1=O | – | 39.8µM | – | – | – | –
CCOc1ccc(N(CC)C(=O)Cn2cnc3sc(C)c(S(=O)(=O)N4CCN(c5ncccn5)CC4)c3c2=O)cc1 | · | – | – | – | – | ·
COc1ccc(N2CCN(CCCNC(=O)c3nnc(Cc4ccc(F)cc4)o3)CC2)cc1 | · | – | · | – | – | ·
Cc1cc(NS(=O)(=O)c2ccc(NC(=O)/C=C/c3ccc(C)o3)cc2)nc(C)n1 | – | 28µM | – | – | – | –
COc1ccc(CNC(=O)C(C#N)c2nc3ccccc3nc2N2CCCC2)cc1 (configuration not stated) | – | ? | – | – | – | 121.9
CCc1ccc(/C=C\C(=O)N2CCCC2)cc1 | – | – | ? | – | – | –
CC(=O)c1ccc(NC(=O)/C=C/c2ccc(C)o2)cc1 | · | 22µM | · | – | – | ·
O=C1NN(c2ccccc2)C(=O)C1=Cc1ccccc1 | · | · | – | – | · | –
O=C(CN(CCc1ccccc1)C(=O)Cn1nnc(-c2cccs2)n1)NCc1ccco1 | – | 50µM | – | – | – | –
CCOc1ccc(NC(=O)N2CCN(S(=O)(=O)c3ccc4c(ccn4C)c3)CC2)cc1 | · | – | – | – | – | ·
CCOC(=O)/C(=C\c1cccnc1)C(=O)c1cc(C(C)=O)c(Nc2ccccc2)s1 | – | 3.2µM | – | ? | – | –
CS/C(=C\[N+](=O)[O-])Nc1ccc(F)cc1 | – | ? | – | – | – | –
O=C(NN=C1CCCCCCC1)c1ccccn1 | – | – | – | – | – | –
Cc1ccc(/C=C/C(=O)Nc2cc(=O)n(C)c(=O)n2C)o1 | – | 7.9µM | – | – | – | –
Cc1cccc(-n2c(=O)c3c(c4cc(C)ccc4n3C)n(CC(=O)NCCC3=CCCCC3)c2=O)c1 | · | – | – | – | – | ·
COc1ccccc1N(O)C1CC(=O)N(c2ccc(Br)cc2)C1=O (configuration not stated) | – | 44.7µM | – | – | – | –
CCCC(=O)Nc1nnc(S(=O)(=O)N(C)Cc2ccco2)s1 | – | 40µM | – | – | – | –
Cc1cc(C)c2c(c1)[C@@H]1C=CC[C@@H]1[C@H](c1ccc(S(=O)(=O)N3CCOCC3)cc1)N2 | – | 2.82µM | – | – | – | –
Cc1ccccc1C(=O)Nc1nnc(S(=O)(=O)N(C)Cc2ccccc2)s1 | · | – | · | – | – | ·
COc1ccc(S(=O)(=O)NCCS(=O)(=O)N2CCN(c3ccccc3F)CC2)cc1 | · | – | · | – | – | ·
COc1cc(OC)c(NC(=O)C(C)n2c(=O)cc(-c3ccccc3)c3c(C)nn(C)c32)cc1Cl (configuration not stated) | · | – | · | – | – | ·
COC(=O)c1nn(-c2ccc3c(c2)CCN3C(C)=O)cc1O | -87 | – | – | – | – | –
O=C(Nc1c(Cl)ccc2nsnc12)c1ccc([N+](=O)[O-])o1 | -87 | ? | – | – | – | –
SMILES | Giardia killer | rTrxR1 inhibitor | BRCA1 expr act | IDH1 R132H inh | TrxR1 substrate | IL2 activator
CCCN1C(=O)c2[nH]nc(-c3cccc(OC)c3)c2C1c1ccccn1 (configuration not stated) | · | – | · | – | – | ·
N#CC1=C2SCN(C3CCCCC3)CN2C(=O)CC1c1c(F)cccc1Cl (configuration not stated) | · | ? | · | – | – | ·
Cc1cc(C(=O)Nc2ccc(N3CCCC3)c(Cl)c2)ccc1[N+](=O)[O-] | – | – | 10µM | – | – | –
CC(C)Cc1ccc(/C=C/C(=O)N2CCCCC2)cc1 | – | – | 12.6µM | – | – | –
O=C(CCl)N(c1ccccc1)C1CCCCC1 | – | 3.16µM | – | – | – | –
C/C(=N\NC(=O)c1c(Br)cnn1C)c1ccc(NC(=O)c2ccc(F)cc2)cc1 | – | – | 7.9µM | – | – | –
CCOC(=O)C1=C(COC(=O)c2cccc(N(C)C)c2)NC(=O)NC1C (configuration not stated) | – | – | 4.47µM | – | – | –
O=C(Cn1cnc2ccccc2c1=O)c1ccc2ccccc2c1 | – | – | 6.3µM | – | – | –
CCn1cc2nc(SCC(=O)Nc3cc(OC)ccc3OC)n(Cc3ccc(Cl)cc3)c(=O)c2n1 | · | – | – | – | – | ·
O=C(CCl)Nc1ccc(-c2ccccc2)cc1 | – | 11µM | – | – | – | –
Cc1cc(C)cc(NC(=O)CSc2ccc(-c3ccco3)nn2)c1 | – | – | – | – | – | –
COc1ccc(/[N+]([O-])=C/c2ccco2)cc1 | – | 56µM | 8.9µM | – | – | –
O=C(COc1ccc(-c2ccccc2)cc1)N1CCCC1 | – | – | 13µM | – | – | –
CC(Sc1nnc(-c2cccs2)n1-c1ccccc1)C(=O)NCc1ccco1 (configuration not stated) | – | – | – | – | – | –
CN(C)C(=S)Nc1nc2ccccc2s1 | – | ? | 3.5µM | – | – | –
Cc1ccc(C(=O)COC(=O)COc2ccccc2[N+](=O)[O-])s1 | – | ? | – | – | – | –
CC(C)(C)CC(C)(C)N=C1Nc2ccc(Cl)cc2N[C@]12C[C@H]1CCCC(=O)N3CC[C@@H](C2)[C@@H]13 | · | – | · | · | – | ·
O=C(Cc1ccc([N+](=O)[O-])cc1)OCc1ccc([N+](=O)[O-])cc1 | – | – | – | – | – | –
Cc1c(CCO)sc[n+]1CCc1ccccc1 | · | – | · | · | – | ·
CCCCn1cnc2c(cnn2-c2ccc(Cl)cc2)c1=O | – | –[11.4 µM] | 11µM | – | – | –
COc1ccc(CCNC(=O)CCn2c(=O)c3ccccc3n(Cc3ccccc3F)c2=O)cc1OC | · | – | – | – | – | ·
Nc1ccc(Cc2ccc(C=O)cc2)cc1 | · | – | · | · | – | ·
O=C(O)c1cccc(N2C(=O)c3cc([N+](=O)[O-])cc4cc([N+](=O)[O-])cc(c34)C2=O)c1 | – | 11.2µM | – | – | – | –
CC(C)C[C@@H](CN1CCC[C@@H]1CN1C(=O)C(=O)NC[C@@H]1Cc1ccccc1)N1C[C@H](Cc2ccccc2)N(CC2CCCCC2)C(=O)C1=O | · | · | – | · | · | –
C[C@@H]1CN([C@H](C)CO)C(=O)c2cc(NC(=O)c3ccncc3)ccc2O[C@@H]1CN(C)C(=O)Nc1ccccc1 | – | 71µM | – | – | – | –
O=C(NCCCc1ccccc1)c1cccs1 | – | –[2.29 µM] | – | – | –[2.29 µM] | –
O=CN1N=C(c2ccccc2)CC1c1ccc(Cl)cc1 (configuration not stated) | – | – | – | – | – | –
Clc1ccc(-c2cnnc(-c3ccccn3)n2)cc1 | – | – | ? | – | – | –

Assay outcomes (PubChem BioAssay)
